The sample as a whole holds a higher share of hits than the screen did.
C diff growth = inhibitors of Clostridium difficile growth | Clostridium difficile clinical isolate growth, OD600, 24 h; stronger effect = lower value | growth activity, negative = inhibition, % at 16 µg/mL (by protocol) | 86,000 tested, 0.25% active;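 active = mean growth activity at or below -80% and every replicate also at or below -80%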
Numbers stand for hits; - = inactive; ! = not active in a repeat.

SMILES	C diff growth
N#Cc1cccc(-c2ccc(C3[C@@H]4CN(Cc5ccccc5)C[C@H]3N4)cc2)c1 (stereo partly specified)	-
C[C@@H]1CCCCO[C@@H](CN(C)C(=O)CCC(F)(F)F)[C@@H](C)CN([C@@H](C)CO)C(=O)c2cc(NS(=O)(=O)c3ccc(F)cc3)ccc2O1	-
COc1ccc(NC(=O)Nc2ccc3c(c2)C(=O)N([C@H](C)CO)C[C@H](C)[C@H](CN(C)Cc2ccc(C(F)(F)F)cc2)OCCCC[C@@H](C)O3)cc1	-
CN1C(=O)c2cc(NC(=O)C3CCOCC3)ccc2OC[C@@H]2O[C@@H](CC(=O)NCc3ccccc3F)CC[C@@H]21	-
C[C@@H]1CN([C@H](C)CO)C(=O)c2cccc(NC(=O)c3ccncc3)c2O[C@H]1CN(C)Cc1ccc2c(c1)OCO2	-
Cc1noc(C)c1S(=O)(=O)Nc1ccc2c(c1)CC(=O)N([C@H](C)CO)C[C@@H](C)[C@H](CN(C)C(=O)NC(C)C)O2	-
COc1ccc2c3c([nH]c2c1)[C@@H](CO)N(C(=O)Nc1ccc(F)cc1)CC31CN(S(=O)(=O)c2cccc(F)c2)C1	-
COc1cccc(CN2C[C@@H]3N[C@H](C2)C3c2ccc(-c3ccccc3C)cc2)c1 (stereo partly specified)	-96
Cc1noc(C)c1NC(=O)N[C@@H]1CC[C@@H](CC(=O)N2CCN(C)CC2)O[C@H]1CO	-
C[C@@H]1CCCCO[C@H](CN(C)C(=O)Nc2ccc(C(F)(F)F)cc2)[C@H](C)CN([C@@H](C)CO)C(=O)c2cc(NC(=O)Nc3ccc(F)cc3)ccc2O1	-
COCC(=O)N(C)C[C@@H]1Oc2cc(-c3ccc(C)cc3)ccc2S(=O)(=O)N([C@H](C)CO)C[C@@H]1C	-
C[C@H](CO)N1C[C@H](C)[C@H](CN(C)C(=O)C2CCCCC2)Oc2cc(-c3ccc(C(=O)N(C)C)cc3)ccc2S1(=O)=O	-
Fc1cccc(-c2ccc(C3[C@@H]4CN(Cc5cccnc5)C[C@H]3N4)cc2)c1 (stereo partly specified)	-
C[C@H](CO)N1C[C@H](C)[C@H](CN(C)C(=O)C2CC2)Oc2ncc(-c3ccncc3)cc2C1=O	-
COc1ccc(NC(=O)Nc2ccc3c(c2)C(=O)N([C@@H](C)CO)C[C@@H](C)[C@H](CN(C)Cc2ccc(C(F)(F)F)cc2)OCCCC[C@@H](C)O3)cc1	-
COc1ccc2c3c(n(C)c2c1)[C@H](CO)N(CC1CC1)CC31CN(S(=O)(=O)c2cccs2)C1	-
COc1ccc(S(=O)(=O)Nc2ccc3c(c2)CC(=O)N([C@@H](C)CO)C[C@@H](C)[C@H](CN(C)C(=O)Nc2ccc4c(c2)OCO4)O3)cc1	-
C[C@H]1CN([C@@H](C)CO)S(=O)(=O)c2ccc(/C=C/c3ccccc3)cc2O[C@H]1CN(C)Cc1ccc(C(=O)O)cc1	-
C[C@@H]1CCCCO[C@@H](CN(C)C(=O)Cc2ccccc2)[C@@H](C)CN([C@@H](C)CO)C(=O)c2cc(NC(=O)Nc3ccc(C(F)(F)F)cc3)ccc2O1	-
C[C@@H]1CCCCO[C@@H](CN(C)Cc2ccc3c(c2)OCO3)[C@H](C)CN([C@H](C)CO)C(=O)c2cc(NC(=O)Nc3ccc(C(F)(F)F)cc3)ccc2O1	-95
COC(=O)C[C@@H]1CC[C@H]2[C@@H](COc3ccc(NC(=O)C4CC4)cc3C(=O)N2C)O1	-
N#Cc1cccc(-c2ccc(C3[C@H]4CNC[C@@H]3N4S(=O)(=O)c3ccc(F)cc3)cc2)c1 (stereo partly specified)	-
Cn1cnc(S(=O)(=O)N2C[C@@H](O)COC[C@H]3O[C@@H](CC(=O)N4CCN(c5ccccc5)CC4)CC[C@@H]32)c1	-
C[C@@H]1CCCCO[C@H](CN(C)Cc2ccc3c(c2)OCO3)[C@@H](C)CN([C@H](C)CO)C(=O)c2cc(NC(=O)Nc3ccc(C(F)(F)F)cc3)ccc2O1	-
C[C@H](CO)N1C[C@H](C)[C@H](CN(C)C(=O)c2ccccc2)OCCCC[C@H](C)Oc2ccc(NS(=O)(=O)c3ccc(Cl)cc3)cc2C1=O	-
SMILES	C diff growth
CC(C)NC(=O)Nc1ccc2c(c1)CC(=O)N([C@@H](C)CO)C[C@@H](C)[C@@H](CN(C)Cc1ccncc1)O2	-
CO[C@H]1CN(C)C(=O)c2cc(NC(=O)Nc3ccc(Cl)c(Cl)c3)ccc2OC[C@@H](C)NC[C@H]1C	-97.4
COc1cccc(S(=O)(=O)N[C@H]2CC[C@@H](CCn3cc(-c4ccc(F)cc4)nn3)O[C@@H]2CO)c1	-
CC(C)(C)[C@H]1C=C(C(=O)N2CCOCC2)O[C@@H](OCc2ccc(CO)cc2)C1	-
COc1ccc(-c2ccc(C3[C@@H]4CN(Cc5cccc(OC)c5)C[C@H]3N4)cc2)cc1 (stereo partly specified)	-81!
CCCc1cn(CC[C@@H]2CC[C@H](NC(=O)CCN3CCCCC3)[C@H](CO)O2)nn1	-
C[C@@H]1CN([C@H](C)CO)C(=O)c2cc(NC(=O)Cc3ccccc3)ccc2O[C@@H]1CN(C)S(=O)(=O)c1ccc(Cl)cc1	-
C[C@@H]1CN([C@@H](C)CO)C(=O)c2cccc(N(C)C)c2O[C@@H]1CN(C)Cc1ccc(C(=O)O)cc1	-
COc1cc(CN2CC3(CN(S(=O)(=O)c4cccs4)C3)c3c(n(C)c4cc(OC)ccc34)[C@@H]2CO)cc(OC)c1	-87.4
O=C(C1CCC1)N1C[C@@H]2N[C@H](C1)C2c1ccc(-c2cccc(F)c2)cc1 (stereo partly specified)	-
COc1cccc(CN2[C@@H]3CNC[C@H]2[C@H]3c2ccc(-c3ccccc3OC)cc2)c1	-
